Many of the other results were omitted from the sample, so hits are more common in it than they were.
Dicer processing: inhibitors of Dicer pre-microRNA processing, primary screen, biochemical, cat-ELCCA, chemiluminescence. Endoribonuclease Dicer (Homo sapiens), Q9UPY3. cat-ELCCA pre-miR-21 Dicer processing; active compounds read high. z-score at 25 µM. 6% of 47,000 active; in the data active means z-score above about 3, passing the limit was not always enough;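 further: plate controls were vehicle for no effect and no enzyme for full effect; higher signal means more uncleaved substrate so more Dicer inhibition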
Target sequence (Q9UPY3 whole entry, looked up): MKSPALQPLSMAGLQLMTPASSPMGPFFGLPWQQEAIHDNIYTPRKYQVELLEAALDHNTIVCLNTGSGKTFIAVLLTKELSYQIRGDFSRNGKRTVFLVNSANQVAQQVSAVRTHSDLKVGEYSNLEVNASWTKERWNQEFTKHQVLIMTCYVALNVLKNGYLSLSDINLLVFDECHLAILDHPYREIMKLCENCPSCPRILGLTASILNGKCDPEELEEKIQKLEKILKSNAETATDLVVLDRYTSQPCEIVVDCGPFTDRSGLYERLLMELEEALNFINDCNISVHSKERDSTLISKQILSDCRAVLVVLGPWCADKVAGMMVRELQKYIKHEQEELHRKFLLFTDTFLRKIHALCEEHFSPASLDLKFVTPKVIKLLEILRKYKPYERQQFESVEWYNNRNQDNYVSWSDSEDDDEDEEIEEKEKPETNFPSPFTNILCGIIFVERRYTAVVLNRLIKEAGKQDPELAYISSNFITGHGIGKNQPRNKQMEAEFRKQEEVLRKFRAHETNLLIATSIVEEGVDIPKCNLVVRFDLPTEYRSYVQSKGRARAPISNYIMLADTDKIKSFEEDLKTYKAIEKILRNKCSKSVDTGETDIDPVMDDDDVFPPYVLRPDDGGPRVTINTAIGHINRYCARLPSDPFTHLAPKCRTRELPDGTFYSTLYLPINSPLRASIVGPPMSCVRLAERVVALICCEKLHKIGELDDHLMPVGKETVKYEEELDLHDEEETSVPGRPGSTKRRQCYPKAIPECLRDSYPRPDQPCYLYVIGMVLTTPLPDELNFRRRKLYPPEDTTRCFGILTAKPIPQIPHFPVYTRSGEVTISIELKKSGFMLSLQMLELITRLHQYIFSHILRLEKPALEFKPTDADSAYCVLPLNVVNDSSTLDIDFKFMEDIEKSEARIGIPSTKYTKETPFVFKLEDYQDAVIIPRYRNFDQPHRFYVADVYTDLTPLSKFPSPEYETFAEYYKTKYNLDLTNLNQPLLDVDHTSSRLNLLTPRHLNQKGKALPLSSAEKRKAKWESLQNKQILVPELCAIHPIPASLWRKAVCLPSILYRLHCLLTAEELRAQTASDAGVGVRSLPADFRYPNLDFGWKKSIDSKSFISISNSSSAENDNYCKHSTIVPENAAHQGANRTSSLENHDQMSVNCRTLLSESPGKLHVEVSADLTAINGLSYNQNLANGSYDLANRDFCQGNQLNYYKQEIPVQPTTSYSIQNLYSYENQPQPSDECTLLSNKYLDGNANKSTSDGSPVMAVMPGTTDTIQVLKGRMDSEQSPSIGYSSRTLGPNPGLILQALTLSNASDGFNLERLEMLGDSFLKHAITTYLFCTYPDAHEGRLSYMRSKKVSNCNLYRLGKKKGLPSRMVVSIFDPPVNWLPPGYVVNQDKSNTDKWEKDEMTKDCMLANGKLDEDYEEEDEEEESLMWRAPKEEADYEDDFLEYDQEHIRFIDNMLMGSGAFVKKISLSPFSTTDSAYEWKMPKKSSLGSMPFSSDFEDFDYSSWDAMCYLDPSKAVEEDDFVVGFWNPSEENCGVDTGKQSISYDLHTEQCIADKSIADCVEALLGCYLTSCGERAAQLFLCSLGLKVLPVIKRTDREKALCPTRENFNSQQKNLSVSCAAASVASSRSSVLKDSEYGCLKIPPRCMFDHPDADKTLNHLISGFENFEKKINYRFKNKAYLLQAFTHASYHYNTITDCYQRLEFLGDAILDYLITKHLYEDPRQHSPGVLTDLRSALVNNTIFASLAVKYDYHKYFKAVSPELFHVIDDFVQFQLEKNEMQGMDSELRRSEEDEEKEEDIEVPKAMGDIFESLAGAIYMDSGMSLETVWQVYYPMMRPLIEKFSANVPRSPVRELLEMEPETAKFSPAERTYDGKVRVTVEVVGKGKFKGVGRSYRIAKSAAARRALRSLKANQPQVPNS
Numbers without * were called inactive.

`COc1cccc(CN2CCN(Cc3c[nH]c4ccccc34)CC2)c1OC` gave Dicer processing 3.35*.
For O=C(O)COCC(=O)NNc1c(Cl)cncc1Cl the results were Dicer processing -1.91.
Screening Cc1ccc(C2CC(C(F)(F)F)n3ncc(C(=O)NCC4CCCO4)c3N2)cc1 (stereo not given) returned Dicer processing 0.63.
`O=C(Nc1cc(Cl)ccc1O)C1CC(c2cccc(Br)c2)=NO1` (stereo not given) gave Dicer processing 3*.
`Cc1ccc(S(=O)(=O)Nc2ccccc2-c2nc(-c3ccc(Cl)cc3)no2)cc1` gave Dicer processing -0.39.
For CCOC(=O)c1sc2ncnc(N(C)c3ccccc3)c2c1C the results were Dicer processing -1.22.
`Cc1cc(N=CNO)c2ccccc2n1` gave Dicer processing -0.52.
`Cc1cc(O)c(C(C)C)cc1NS(=O)(=O)c1ccccc1` gave Dicer processing 4.17*.
For COc1ccc(N2C(=O)C3C4c5ccccc5C(CO)(c5ccccc54)C3C2=O)cc1 (stereo not given) the results were Dicer processing -0.87.
`CC(C)(C)c1cc(C(=O)O)nn1-c1ccccc1` gave Dicer processing 0.69.
Screening Cc1nc(C)c(-c2ccn(S(=O)(=O)c3cc(C(F)(F)F)cc(C(F)(F)F)c3)n2)o1 returned Dicer processing -0.93.
Cc1nn2c3c(cnc2c1-c1ccc(Cl)cc1)C(=O)CC(C)(C)C3 was read as Dicer processing 7.41.
COc1cc(-c2ccc(=O)[nH]n2)ccc1OC(F)F was read as Dicer processing 0.07.
Cn1c(SCc2ccc(C(C)(C)C)cc2)n[nH]c1=S was read as Dicer processing -1.1.
`O=C1C=C(c2ccc(Br)cc2)OC(=O)C1C(=O)c1ccc(Br)cc1` (stereo not given) gave Dicer processing -0.5.
`O=C(NCc1ccco1)c1cnn2c1NC(c1ccc(Br)cc1)CC2C(F)(F)F` (stereo not given) gave Dicer processing 4.97*.
For O=C(Nc1c(Br)cc(Br)cc1C(=O)Nc1ccc(F)cc1)c1ccccc1 the results were Dicer processing -0.43.
For Cc1csc(C(=O)O/N=C(\N)c2ccc(C(F)(F)F)cc2)c1Cl the results were Dicer processing 2.19.
For Cn1c(=O)c2c3nc4cc(Cl)cc(Cl)c4cc3c(=O)n(-c3ccccc3)c2n(C)c1=O the results were Dicer processing 4.45.
For COC(=O)c1c(C)oc(C)c1S(=O)(=O)NN(C)c1ccc([N+](=O)[O-])cn1 the results were Dicer processing 0.93.
Cc1ccc(-c2cc(C(=O)O)c3ccccc3n2)s1 was read as Dicer processing -0.52.
For Cc1ccc(-c2cc(=O)c3c(=O)n(-c4ccccc4)[nH]c3[nH]2)cc1 the results were Dicer processing -0.59.
O=S(=O)(Nc1ccccc1NC1CCN(Cc2ccccc2)CC1)c1ccc(F)cc1 was read as Dicer processing 2.45.
O=[N+]([O-])c1ccc(O[C@@H]2O[C@H](CO)[C@@H](O)[C@H](O)[C@H]2O)cc1 was read as Dicer processing 2.96.
For Cc1cc(=O)[nH]c(C23CC4CC(CC(C4)C2)C3)n1 the results were Dicer processing -1.39.
`NC(=O)c1sc(-c2ccccc2)cc1NS(=O)(=O)c1ccc(F)cc1` gave Dicer processing -0.57.
Cc1cccc(NC(c2ccncc2)c2ccc3cccnc3c2O)c1 (stereo not given) was read as Dicer processing 0.59.
`CC(C)(C)OC(=O)NCCNC(=O)C1CCN(c2nccc(C(F)(F)F)n2)CC1` gave Dicer processing -1.01.
Screening Cc1ccc(C)n1-c1sc2c(c1C(=O)NN)CCCC2 returned Dicer processing 0.33.
COc1ccc2c(OC)ccc3c2c1C=CC3=O was read as Dicer processing -0.88.
COC(=O)c1ccc(C2Oc3c(OC)cccc3C3CC(c4ccccc4O)=NN32)cc1 (stereo not given) was read as Dicer processing 1.4.
`COc1ccc(C(=O)c2oc3ccc(OC)cc3c2N)cc1` gave Dicer processing 4.24*.
`COc1ccc(N=C2NC(=O)C(CC(=O)Nc3ccc(Br)cc3)S2)cc1` (stereo not given) gave Dicer processing 2.43.
`Cc1ccc(S(=O)(=O)N2CCN(Cc3ccc4c(c3)OCO4)CC2)cc1` gave Dicer processing 7.36*.
`CCSCCOC(=O)C1=C(C)NC2=C(C(=O)CCC2)C1c1ccc(-c2ccccc2)cc1` (stereo not given) gave Dicer processing -0.43.
C/C(Cc1ccccc1)=N\Nc1nc2c(c(=O)n(C)c(=O)n2C)n1C was read as Dicer processing -0.47.
For Cc1cc(C)c2c(c1)-c1cc(C)nn1C(c1ccccc1O)N2 (stereo not given) the results were Dicer processing -0.3.
CC(C)c1ccc(NCN2C(=O)CCC2=O)cc1 was read as Dicer processing 3.67*.
O=S(=O)(NCCCCNS(=O)(=O)c1cccc2cccnc12)c1cccc2cccnc12 was read as Dicer processing 5.54*.
Screening O=c1sc2ccccc2c(Nc2ccccc2)c1[N+](=O)[O-] returned Dicer processing 3.58*.
